Measured values: PubChem BioAssay (EPA / NIEHS)
Active and inactive are the calls of the source. How the source made its calls: active means hit-call score of the fitted dose curve at least 0.9, where 1 is the maximum; inactive means score below 0.9.

Read-out: Thrombomodulin, THBD (gene 7056)
Assay: BSK_LPS_Thrombomodulin: BioMAP Diversity Plus: LPS Assay for Thrombomodulin Biomarker Activity (AID 2284296)
Details: primary human HUVEC with PBMC
Experimental: BSK_LPS is a cell-based, multiplexed-readout assay that uses umbilical vein endothelium and peripheral blood mononuclear cells, a human vascular primary cell co-culture, with measurements taken at 24 hours after chemical dosing in a 96-well plate.BSK_LPS_Thrombomodulin is an assay component measured in the BSK_LPS assay. It measures Thrombomodulin antibody related to regulation of gene expression using ELISA technology.Data from the assay component BSK_LPS_Thrombodulin was analyzed at the endpoint, BSK_LPS_Thrombomodulin, in the positive analysis fitting direction relative to DMSO as the negative control and baseline of activity. Using a type of binding reporter, gain or loss-of-signal activity can be used to understand protein changes. To generalize the intended target to other relatable targets, this assay endpoint is annotated to the 'gpcr' intended target family, where the subfamily is 'rhodopsin-like receptor'.
The levels of cell surface (or secreted, indicated by the prefix "s") biomarker endpoints were measured by ELISA. Overt cytotoxicity to cells in confluent adherent cultures (all systems other than the BT system) was assessed by measuring total protein levels using sulforhodamine B (SRB) staining in parallel cultures at the time of biomarker measurements, indicated as SRB endpoints. For proliferation assays for adherent cell types, individual cell types are cultured at sub-confluence and relative cell numbers quantified by SRB staining at time points optimized for each system (48 h: 3C and CASM3C systems; 72 h: BT and HDF3CGF systems; 96 h: SAg system). SRB was performed by staining cells with 0.1% SRB after fixation with 10% TCA and reading wells at 560 nm.Viability and proliferation of PBMC (T cells) was quantified by Alamar Blue reduction for the SAg and BT systems. For PBMC viability (referred to as PBMC Cytotoxicity within the assay endpoint names), cells were plated (75,000/well in a 96-well plate) and then chemical samples added for 1 h before addition of activators, SEB and TSST-1 (20 ng/mL final concentration each). Cells were incubated for 90 h. Then, Alamar Blue (20 uL/well) (Invitrogen, Cat DAL1100) was added for 6 h, and the plates were read with a fluorescence microplate reader at 546/580 nm (excitation/emission). For PBMC proliferation, cells were plated and activated as above but incubated for only 16 h prior to addition of Alamar Blue. Plates were read after 6 h.

outcome, inactive:
CC[Si](OC(C)=O)(OC(C)=O)OC(C)=O
NCCNCCN
CC(=O)OCCC(C)CC(C)(C)C (configuration not stated)
C=CCOC(=O)CCC1CCCCC1
Cc1cc(C2(c3cc(C)c(O)cc3C)OS(=O)(=O)c3ccccc32)c(C)cc1O
C[C@H]1C[C@@H]2[C@H]([C@@H](O)C[C@@]3(C)[C@H]2CC[C@]3(O)C(=O)CO)[C@@]2(C)C=CC(=O)C=C12
OC1OC[C@@H](O)[C@H](O)[C@H]1O (some centres not stated)
OC[C@H]1O[C@H](O[C@]2(CCl)O[C@H](CCl)[C@@H](O)[C@@H]2O)[C@H](O)[C@@H](O)[C@H]1Cl
CCC(=O)OCc1ccccc1
Nc1cc([N+](=O)[O-])ccc1O
COc1cc(C=O)ccc1OC(=O)C(C)C
CC(=O)[C@H]1CC[C@H]2[C@@H]3CC=C4C[C@@H](O)CC[C@]4(C)[C@H]3CC[C@]12C
